Consider 40 compounds from PubChem BioAssay (Tox21).

SMILES strings stand for the structures. Several values for one entry are separate records, joined by “and”; a condition that tells them apart may be missing. Equal values may be shown once. Inconclusive results are not listed. A call without a number means that no potency is given here. Activity calls are given as the source filed them. The call rests on the fitted dose curve; in most records, active means well fitted cell-killing curve with a large enough effect in the repeat runs; inconclusive means weak or mixed curves; inactive means no such curve, though single readings can be large or run the other way.
Potency means the concentration at half of the fitted maximal effect.

The assay can be described thus: qHTS assay to identify small molecule agonists of the peroxisome proliferator-activated receptor delta (PPARd) signaling pathway - cell viability counter screen (AID 743211). Further: nearly all actives have a fitted effect of over 55% in size. To be noted: PPARd-bla HEK293H viability, CellTiter-Glo luminescence, 17 h; series mostly up to 62.6 µM. From the text: U.S. Tox21 Program National Center for Advancing Translational Sciences [NCATS] NIH Chemical Genomics Center [NCGC] U.S. Environmental Protection Agency [EPA] National Institutes of Environmental Health Sciences [NIEHS] National Toxicology Program [NTP] U.S. Food and Drug Administration [FDA] Tox21 Assay Overview: The peroxisome proliferator-activated receptors (PPARs) are lipid-activated transcription factors of the nuclear receptor superfamily with three distinct subtypes namely PPAR alpha, PPAR delta (PPARd) and PPAR gamma. All these subtypes heterodimerizes with Retinoid X receptor (RXR) and have different physiological functions. […] To identify the compounds that activate PPAR-delta signaling, GeneBLAzer PPAR delta UAS-bla HEK293H cell line (Invitrogen, Carlsbad, CA, USA) containing a beta-lactamase reporter gene under the control of an Upstream Activator Sequence (UAS) was used to screen the Tox21 compound library. The cytotoxicity of the Tox21 compound library against the PPARd-bla cell line was tested in parallel by measuring the cell viability using CellTiter-Glo assay (Promega, Madison, WI) in the same wells.
Tox21 Assay Protocol Summary: PPARd-bla cells were dispensed at 3000 cells/6uL/well in 1536-well black wall/clear bottom plates using a Multidrop Combi (Thermo Fisher Scientific, Waltham, MA) dispenser. After the assay plates were incubated at 37 C and 5% CO2 for 5 h, 23 nL of compounds dissolved in DMSO, positive controls or DMSO only was transferred to the assay plate by a Pintool station (Kalypsys, San Diego, CA). The assay plates were incubated at 37C for 17 h. After 1 uL of LiveBLAzerTM B/G FRET substrate was added using a Bioraptr Flying Reagent Dispenser (FRD) workstation (Beckman Coulter, Indianapolis, IN, USA), the plates were incubated at room temperature for 2 h, and fluorescence intensity was measured by an Envision plate reader (PerkinElmer, Shelton, CT). For cell viability readout that measures cytotoxicity, 3 ul/well of CellTiter-Glo reagent was added into the assay plates using a Bioraptr FRD. After 30 min incubation at room temperature, the luminescence intensity in the plates was measured using a ViewLux plate reader (PerkinElmer).
With `C[C@]12CC[C@@H]3c4ccc(O)cc4CC[C@H]3[C@@H]1CC[C@@H]2O`, the Potency entry was “inactive”.
The result for `CC(C)(C)c1cccc(C(C)(C)C)c1O` reads “inactive”; that for `NCCOCCO`, “inactive”.
The result for `NCCN` reads “inactive”.
For the compound `COc1ccc(-c2coc3cc(O)cc(O)c3c2=O)cc1`, the Potency entry was “inactive”.
Next, `CC(=O)Oc1c(C)c(C)c2c(c1C)CC[C@@](C)(CCC[C@H](C)CCC[C@H](C)CCCC(C)C)O2`: “inactive”; `c1ccc2c(c1)ccc1ncccc12`: “inactive”; `Nc1ccc(O)c(N)c1`: “inactive”.
The result for `O=C1OC2(c3ccccc31)c1cc(I)c(O)c(I)c1Oc1c2cc(I)c(O)c1I` reads “inactive”; that for `O=S1(=O)CCCO1`, “inactive”; that for `CCC/C=C/C=O`, “inactive”.
Turning to `CCCCCCCC/C=C\CCCCCCCC(=O)O`, the Potency entry was “inactive”.
Consider `C[N+](C)(C)CCO`, for which the Potency result was “inactive”.
With `C/C=C/C(=O)N(CC)c1ccccc1C`, the Potency entry was “inactive”.
For `CCCCCC1C(=O)CCC1CC(=O)OC` (stereo not given), the Potency result is “inactive”.
Next, `CN(C)CCCN1c2ccccc2Sc2ccc(Cl)cc21`: 11 µM (active) and 23.7 µM (active); `CC1(C)NC(=O)N(c2ccc([N+](=O)[O-])c(C(F)(F)F)c2)C1=O`: “inactive”.
For the compound `C=CCCCCCCCCCC`, the Potency result is “inactive”.
Next, `CC/C=C\C/C=C\C/C=C\CCCCCCCC(=O)O`: “inactive”; `C=CCNCC=C`: “inactive”; `CCCCCCOCCOCCO`: “inactive”.
In the case of `O=C(O)c1ccc(O)cc1`, the Potency entry is “inactive”.
On to `Nc1ccc2c(c1)C(=O)c1ccccc1C2=O`, for which the Potency result is “inactive”.
Regarding `C=CC(C)(O)CCC=C(C)C` (stereo not given), the Potency entry was “inactive”.
The result for `O=C(O)CCCCCCCCCCCC(=O)O` reads “inactive”; that for `c1ccc2ncccc2c1`, “inactive”; that for `CC(C)=CCO`, “inactive”.
Next, `Cc1cccc(Nc2ccccc2C(=O)O)c1C`: “inactive”; `C[C@]12C=CC(=O)C=C1CC[C@H]1[C@@H]3C[C@@H](O)[C@](O)(C(=O)CO)[C@@]3(C)C[C@H](O)[C@@]12F`: “inactive”.
The result for `CCCCCCCCCCCCO` reads “inactive”.
With `Cc1ccc(/C(=C\CN2CCCC2)c2ccccn2)cc1`, the Potency result was “inactive”.
With `C1CN(SSN2CCOCC2)CCO1`, the Potency entry is “inactive”.
With `CCCOCCO`, the Potency result is “inactive”.
Next, `Cc1ccc2c(c1)C(=O)OC2=O`: “inactive”.
The result for `NCCS(=O)(=O)O` reads “inactive”; that for `COc1ccc2nc(N)sc2c1`, “inactive”; that for `CC(=O)Oc1ccc(C(c2ccc(OC(C)=O)cc2)c2ccccn2)cc1`, “inactive”.
For `CCCCCCCCCCC(CO)CCCCCCCC` (stereo not given), the Potency entry was “inactive”.
As to `CC[C@]12CCCN3CCc4c(n(c5ccccc45)[C@@](O)(C(=O)OC)C1)[C@@H]32`, the Potency result is “inactive”.
Next, `C=C[C@H]1CN2CC[C@H]1C[C@@H]2[C@@H](O)c1ccnc2ccc(OC)cc12`: “inactive”.
